The values below come from PubChem BioAssay.

Experiment [1] can be described thus: compounds altering viability of human ES cells (AID 493140; call rule not given here;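 note: cells exposed to compounds for four days before counting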). The settings on record: human embryonic stem cell survival screen; stronger effect = higher value.
The nature of experiment [2]: stimulators of insulin release from INS-1E, primary screen, cell-based, 5 mM glucose, NPC library (AID 1117329;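 active = compound raises insulin release from rat beta cells at 5 mM glucose, no numeric limit stated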). The settings on record: rat INS-1E insulin secretion, at 10 µM, stronger effect = higher value.
A short description of experiment [3]: growth inhibition of GSK3B-pretreated HCT116 cells – cell-based, CellTiter-Glo, 0.2 to 20 µM (AID 1117336;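 active = compounds lowering colon cancer cell viability after pretreatment blocking the GSK3B kinase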). The settings on record: HCT116 viability after GSK3B inhibitor, at 20 µM, stronger effect = higher value. On the technique in general: In ATP-based viability assays light output follows the ATP content of the culture.
The nature of experiment [4]: inhibition of endothelial tube formation, primary screen, imaging, VEGF stimulated, CD31 staining, tube area, NPC library (AID 1117340;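 active = compound that reduces growth-factor-driven endothelial tube area in a mixed cell culture, no cutoff stated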). The settings on record: VEGF-stimulated ADSC/ECFC co-culture, at 10 µM, stronger effect = higher value.
The nature of experiment [5]: GLP1 release stimulators, primary, NCI-H716, NPC library (AID 1117341;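 active = compound raises GLP1 secretion from the human gut endocrine cells, with no numeric limit stated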). As to conditions: NCI-H716 cells, at 10 µM, stronger effect = higher value.
A short description of experiment [6]: HCT116 colon cancer cell growth inhibition, primary screen, CellTiter-Glo luminescence, NPC library (AID 1117342;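 active = compounds that lower survival of HCT116 colon cancer cells in the luminescence readout, no numeric limit stated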). As to conditions: at 20 µM (top of the series).
Experiment [7] can be described thus: reduced SW480 viability measured with CellTiter-Glo, NPC library, primary (AID 1117343;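 active = compounds that lower viability of the colon cancer cells in the luminescence readout, with no numeric limit stated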). The settings on record: CellTiter-Glo luminescence; at 20 µM (top of the series) unless noted.
The nature of experiment [8]: NPC library primary testing for decreased DLD-1 cell viability via CellTiter-Glo (AID 1117346;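 active = compounds that lower survival of DLD-1 colon cancer cells in the luminescence readout, no cutoff given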). The settings on record: DLD-1 viability, CellTiter-Glo luminescence; at 20 µM (top of the series).
The target in experiment [9] is 6-phosphogluconate dehydrogenase, decarboxylating (Homo sapiens) (UniProt P52209). Description: inhibition of human phosphogluconate dehydrogenase – biochemical, recombinant enzyme, NADPH absorbance, primary screen (AID 1159550;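 active = at least 20% inhibition of 6-phosphogluconate dehydrogenase activity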). The settings on record: recombinant 6PGD, NADPH absorbance 341 nm; at 10 µM; stronger effect = higher value.
Sequence of 6-phosphogluconate dehydrogenase, decarboxylating (Homo sapiens) (P52209 whole entry, looked up): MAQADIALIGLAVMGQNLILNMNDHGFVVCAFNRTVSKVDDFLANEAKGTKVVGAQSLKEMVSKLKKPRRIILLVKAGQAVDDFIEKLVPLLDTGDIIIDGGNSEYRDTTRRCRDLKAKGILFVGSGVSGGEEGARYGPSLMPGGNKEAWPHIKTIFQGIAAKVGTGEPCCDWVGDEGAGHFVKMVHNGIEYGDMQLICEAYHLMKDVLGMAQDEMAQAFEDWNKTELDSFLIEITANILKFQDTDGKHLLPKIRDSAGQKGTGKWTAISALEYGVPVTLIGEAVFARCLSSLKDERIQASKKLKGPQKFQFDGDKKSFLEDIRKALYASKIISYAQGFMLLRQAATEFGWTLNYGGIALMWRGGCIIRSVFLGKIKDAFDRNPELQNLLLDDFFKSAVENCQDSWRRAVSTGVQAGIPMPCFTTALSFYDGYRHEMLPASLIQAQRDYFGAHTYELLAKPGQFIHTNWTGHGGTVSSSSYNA
The nature of experiment [10]: modulation of C. elegans fzo-1 (AID 1259413; call rule not given here;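 note: fzo-1 mutant C. elegans worms in liquid wells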). As to conditions: C. elegans fzo-1 modulator screen, mean read-out; stronger effect = higher value.
Experiment [11] in a line: EMT-state selective cytotoxicity in co-culture – imaging, PC-3E GFP, TEM4-18 mCherry, primary screen (AID 1345086;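 active = compounds killing one labelled cell type while sparing the other, by normalised counts and ratio limits, not self-fluorescent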;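 for all read-outs here: cells exposed to compound for 72 h before imaging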;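 for red/green cell ratio (normalised): normalised mesenchymal count divided by normalised epithelial count so high means epithelial killing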). The settings on record: PC-3E GFP / TEM4-18 mCherry co-culture, imaging cell counts, at 1 µM; for red/green cell ratio (normalised): actives lie on both sides, counts scaled to control wells, 1 = unselective.
The nature of experiment [12]: MELAS cybrid and Rieske KO viability enhancers – cell-based, MELAS cybrids, Rieske KO mouse fibroblasts, CellTiter-Glo, primary screen (AID 1508586).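 Note: z relative to plate mean and SD of compound and empty wells.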 As to conditions: low glucose.
In experiment [13] the target is NAD(+) hydrolase SARM1 (Homo sapiens) (UniProt Q6SZW1). Description: blocking NAD cleavage by SARM1 SAM-TIR – cell lysate, NAD-Glo luminescence (AID 1508614;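 active = compound whose remaining NAD level is above about 45 nM, limit read from the data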;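 note: higher remaining NAD means stronger inhibition of SARM1 NADase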). As to conditions: SAM-TIR HEK293T lysate NADase, at 1 µM, stronger effect = higher value.
Sequence of NAD(+) hydrolase SARM1 (Homo sapiens) (Q6SZW1 whole entry, looked up, the tested form may be a part): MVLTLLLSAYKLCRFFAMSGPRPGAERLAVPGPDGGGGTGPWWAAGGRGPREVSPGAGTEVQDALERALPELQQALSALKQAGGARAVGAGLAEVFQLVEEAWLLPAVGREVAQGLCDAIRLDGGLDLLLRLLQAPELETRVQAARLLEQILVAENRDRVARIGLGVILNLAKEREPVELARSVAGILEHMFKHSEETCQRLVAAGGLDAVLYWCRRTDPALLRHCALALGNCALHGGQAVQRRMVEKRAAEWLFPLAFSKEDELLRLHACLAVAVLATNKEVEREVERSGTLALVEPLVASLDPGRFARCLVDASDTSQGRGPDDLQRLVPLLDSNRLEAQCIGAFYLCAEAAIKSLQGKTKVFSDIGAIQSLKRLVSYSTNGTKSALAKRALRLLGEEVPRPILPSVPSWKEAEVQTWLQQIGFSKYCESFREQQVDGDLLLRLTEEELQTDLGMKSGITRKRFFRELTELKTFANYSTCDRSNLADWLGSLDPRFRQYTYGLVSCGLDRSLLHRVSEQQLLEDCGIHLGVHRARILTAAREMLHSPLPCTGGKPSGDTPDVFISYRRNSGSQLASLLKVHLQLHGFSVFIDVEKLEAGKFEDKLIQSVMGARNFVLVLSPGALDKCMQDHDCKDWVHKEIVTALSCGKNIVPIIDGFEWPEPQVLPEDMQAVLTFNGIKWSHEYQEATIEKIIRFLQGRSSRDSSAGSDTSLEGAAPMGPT
In experiment [14] the target is Mitogen-activated protein kinase 7 (Homo sapiens) (UniProt Q13164). Description: Gal4-ERK5 driven luciferase induction – cell-based, HTS, primary screen (AID 1508626;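 active = luciferase signal above three times the same-plate solvent-only control wells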;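 note: luciferase driven by Gal4-ERK5 fusion binding five Gal4 sites before minimal TATA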). The settings on record: HeLa Gal4-ERK5 transactivation, 18 h, at 5 µM, stronger effect = higher value.
Sequence of Mitogen-activated protein kinase 7 (Homo sapiens) (Q13164 whole entry, looked up, the tested form may be a part): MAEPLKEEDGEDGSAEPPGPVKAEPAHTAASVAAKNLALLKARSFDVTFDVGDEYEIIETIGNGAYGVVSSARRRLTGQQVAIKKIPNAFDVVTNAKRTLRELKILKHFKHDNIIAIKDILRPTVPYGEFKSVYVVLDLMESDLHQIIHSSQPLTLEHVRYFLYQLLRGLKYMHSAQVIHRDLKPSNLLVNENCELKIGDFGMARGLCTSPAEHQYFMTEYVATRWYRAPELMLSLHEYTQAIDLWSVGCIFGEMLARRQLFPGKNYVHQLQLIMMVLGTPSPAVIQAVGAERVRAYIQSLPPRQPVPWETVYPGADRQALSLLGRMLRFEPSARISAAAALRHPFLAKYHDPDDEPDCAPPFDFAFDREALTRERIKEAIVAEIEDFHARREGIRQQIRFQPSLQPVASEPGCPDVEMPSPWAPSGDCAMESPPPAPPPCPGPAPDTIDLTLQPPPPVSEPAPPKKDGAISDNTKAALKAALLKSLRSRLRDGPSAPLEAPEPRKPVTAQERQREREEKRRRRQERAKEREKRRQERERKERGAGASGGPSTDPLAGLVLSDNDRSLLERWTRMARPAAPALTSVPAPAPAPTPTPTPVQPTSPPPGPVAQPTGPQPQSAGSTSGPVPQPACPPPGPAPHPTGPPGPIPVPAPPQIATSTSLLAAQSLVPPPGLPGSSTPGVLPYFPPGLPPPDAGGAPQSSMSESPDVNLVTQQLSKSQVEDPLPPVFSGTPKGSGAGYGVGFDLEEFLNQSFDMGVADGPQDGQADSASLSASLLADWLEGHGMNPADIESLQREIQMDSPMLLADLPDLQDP
Experiment [15] is described as follows: galactose survival enhancers in mitochondrial complex I cybrids – cell-based, galactose medium, ATP luminescence, primary screen (AID 1645843;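 active = z-score of at least 1.8 in each of two replicates, scored against plate mean and spread of sample wells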;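 note: positive z means more ATP and so rescue of galactose-driven cybrid death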). As to conditions: complex I mutant cybrid cells, 72 h, stronger effect = higher value.
The nature of experiment [16]: P. berghei load reduction in hepatocytes – cell-based, HepG2, luciferase luminescence, HepG2 viability, primary screen (AID 624349; in the data active = parasite load remaining mostly below about 12%, no sharp cut-off; inactive = mostly above about 10%;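 note: 100% = mean of DMSO negative control wells on the same plate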). The settings on record: P. berghei liver stage in HepG2, luciferase luminescence, concentration not given here; parasite load remaining: stronger effect = lower value; viability: measured here: HepG2 viability without parasites.
Experiment [17] can be described thus: Wnt pathway potentiators raising nuclear beta-catenin – imaging, WNT3A-conditioned medium, mouse C2C12, NPC library, primary screen (AID 1117326; in the data active = nuclear beta-catenin stimulation mostly above about 4.2%, no sharp cut-off; inactive = mostly below about 10%). The settings on record: stronger effect = higher value.
A short description of experiment [18]: viability loss with induced miR-34 in A549 – imaging, A549 dox-inducible miR-34, nuclei and caspase counts, primary screen (AID 1347080;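 active = compounds whose cell count with miR-34 switched on is under 0.7 times the count with it off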). The settings on record: A549 miR-34 inducible, Hoechst nuclei count, 48 h.
Setting [19] is: measured here: epithelial PC-3E GFP cell survival.
Where [20] appears, read: measured here: mesenchymal TEM4-18 mCherry cell survival.
Where [21] appears, read: MELAS cybrid survival, CellTiter-Glo 48 h, stronger effect = higher value.
Where [22] appears, read: Rieske KO mouse fibroblast survival, CellTiter-Glo 72 h.

Several values for one entry are separate records, joined by “and”; a condition that tells them apart may be missing. Equal entries are not always repeated. Activity calls are given as the source filed them.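 Rule for the calls, unless noted: active = mean z-score across replicates of 1.96 or higher in either the MELAS or the Rieske mutant cell line; inactive = the rest.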

As to `COc1cc(Cc2cnc(N)nc2N)cc(OC)c1OC`, in experiment [1], the survival was 17.1 (inactive). In addition, the insulin secretion stimulation in experiment [2] is -1.7% (inactive). In addition, the viability decrease in [3] is -3% (inactive). For the same compound, in experiment [4], the tube area decrease is 2% (inactive). Moreover, the GLP1 secretion stimulation in experiment [5] was 4.6% (inactive). The inhibition of viability in experiment [6] is 28.8% (inactive). In addition, the figures for the viability decrease (inhibition) in [7] and in experiment [8] were 39.7% (inactive) and 9.15% (inactive), respectively. In [9], the inhibition is -0.293% (inactive). The mean signal in experiment [10] was 243 (inactive). In experiment [11], the red/green cell ratio (normalised) is 1.12 (inactive). For the same compound, the results for the normalised cell number in experiment [11] (setting [19]) and in experiment [11] (setting [20]) were 0.91 and 1.02, respectively. Further, the z-score is -0.0749 (inactive) and 0.787 (inactive) and 0.308 (inactive) in experiment [12] (setting [21]); -0.219 and -0.384 and -0.669 in [12] (setting [22]); 0.49 (inactive) and 0.045 (inactive) and 0.71 (inactive) in experiment [15]. For the same compound, the remaining NAD in experiment [13] was 10 nM (inactive). Besides, in experiment [14], the luciferase signal is 48 AU (inactive).
For `Oc1ccc(O)cc1`, in experiment [16], the parasite load remaining was 24.8% (inactive) and -0.995% (inactive). Further, the viability in [16] was 92.7% and 79.1%. Moreover, the nuclear beta-catenin stimulation was 10.9% (inactive) in experiment [17] (at 10 µM) and 14.4% in [17] (stimulation, at 2 µM). Also, the viability decrease in [3] was 45.2% (inactive). Further, in experiment [6], the inhibition of viability is -47.7% (inactive). In addition, the values for the viability decrease (inhibition) in experiment [7] and in experiment [8] were 20.4% (inactive) and -15% (inactive), respectively. Also, in experiment [9], the inhibition was 10.8% (inactive). Also, the red/green cell ratio (normalised) in experiment [11] is 1.14 (inactive). Further, the values for the normalised cell number in experiment [11] (setting [19]) and in experiment [11] (setting [20]) were 1.14 and 1.29, respectively. Further, the fold change in experiment [18] (stronger effect = lower value, cell number ratio, induced over uninduced) was 0.97 (inactive) and 0.922 (inactive); in experiment [18] (measured here: relative caspase fold change +Dox/-Dox), 0.837 and 1.69. For the same compound, the cell count was 7800 and 7820 in [18] (measured here: total cells with miR-34 induction, stronger effect = lower value); 8040 and 8490 in experiment [18] (measured here: total cells without miR-34 induction). In [13], the remaining NAD is 10 nM (inactive). For the same compound, in [14], the luciferase signal is 40 AU (inactive). The z-score in experiment [15] is -1.04 (inactive).
For the compound `CC(C)NCC(O)COc1cccc2[nH]ccc12` (configuration not stated), the survival in [1] was 5.75 (inactive). For the same compound, the insulin secretion stimulation in experiment [2] was 0.3% (inactive). For the same compound, in [3], the viability decrease is 17.5% (inactive). Also, in experiment [4], the tube area decrease was 0% (inactive). For the same compound, the GLP1 secretion stimulation in experiment [5] was 1.4% (inactive). Besides, in experiment [6], the inhibition of viability is -13.4% (inactive). The viability decrease (inhibition) is -0.7% (inactive) in experiment [7] and -7.1% (inactive) in [8]. Besides, the inhibition in experiment [9] was 11.4% (inactive). In addition, the mean signal in experiment [10] is 248 (inactive). In addition, in [11], the red/green cell ratio (normalised) is 1.41 (inactive). For the same compound, the normalised cell number in experiment [11] (setting [19]) amounted to 0.83; in experiment [11] (setting [20]) it was 1.17. For the same compound, the z-score in experiment [12] (setting [21]) was -0.583 (inactive) and -0.452 (inactive); in [12] (setting [22]), -0.0517 and -0.221. In [13], the remaining NAD is 10 nM (inactive). In experiment [14], the luciferase signal was 84 AU (inactive).
`CNCCCN1c2ccccc2CCc2ccccc21`: the survival in experiment [1] is 2.75 (inactive). For the same compound, the insulin secretion stimulation in [2] is 15.8% (inactive). For the same compound, in experiment [3], the viability decrease is -17.7% (inactive). The tube area decrease in experiment [4] is 12.6% (inactive). Besides, the GLP1 secretion stimulation in experiment [5] was 5.9% (inactive). For the same compound, the inhibition of viability in experiment [6] is 37.5% (inactive). Besides, the viability decrease (inhibition) in experiment [7] was 104% (active); in experiment [8], 33.3% (inactive). The inhibition in [9] was 3.76% (inactive). Besides, the mean signal in experiment [10] is 181 (inactive). Further, the red/green cell ratio (normalised) in experiment [11] was 1.1 (inactive). For the same compound, the normalised cell number in experiment [11] (setting [19]) came out at 1.36; in experiment [11] (setting [20]), 1.5. In addition, the z-score in [12] (setting [21]) was 0.0784 (inactive); in experiment [12] (setting [22]), 0.183; in experiment [15] it was -0.895 (inactive) and -0.71 (inactive). For the same compound, the remaining NAD in experiment [13] is 10 nM (inactive). Moreover, the luciferase signal in experiment [14] was 80 AU (inactive).

Usually inhibition stands for the relative decrease from the control value, in per cent. Broadly, the viability is the share of living cells, or the viability signal relative to a control.
